Tau ThT inhib = blocks human tau fibril formation measured by thioflavin T. 2.1% of 270,000 active. Potency, µM (series often up to 57.4 µM), inactives show top-dose activity, negative = inhibition, most hits filed as inhibitors. P10636. recombinant tau K18 P301L, heparin-induced fibrillization, ThT fluorescence; also: nearly all actives have a fitted effect of over 55% in size
Target sequence (P10636 561-689 P618L limits assumed): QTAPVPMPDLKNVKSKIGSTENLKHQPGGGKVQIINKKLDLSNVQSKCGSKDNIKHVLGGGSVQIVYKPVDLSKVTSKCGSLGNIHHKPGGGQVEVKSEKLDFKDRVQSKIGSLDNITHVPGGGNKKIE
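K18 P301L tau (15 uM + 0.24 uM Alexa 594-tagged), heparin 20 uM, NaOAc pH 7, 6 h 37 C; ThT 30 uM, 1 h RT, ex 450/em 510 nm.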
TexasRed fluor = counter-screen for TRb-SRC2 inhibitors: fluorescence interference | Potency, µM (series often up to 106 µM), inactives show at the top dose fluorescence change, negative = quenching | TRb/SRC2 Texas Red total fluorescence interference | 0.29% of 280,000 active | AID 1479; active = well fitted curve in either direction with a large enough effect; inconclusive = small, poorly fitted or top-dose-only effect
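Flags fluorescent or light-absorbing compounds by total fluorescence, S + 2P, at 555 nm excitation and 632 nm emission. Mixture: 20 nM Texas Red SRC2 peptide, 0.6 uM human TRb LBD, 1 uM T3, 5% DMSO; compound exposure 5 h at ambient temperature.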
TRb-SRC2 inh = inhibitors of human thyroid hormone receptor beta-SRC2 interaction. P10828. TRbeta-SRC2 peptide binding, fluorescence polarization; receptor liganded with 1 µM T3. Potency, µM (titrated, usually from 106 µM), for inactives: top-dose activity change, negative = inhibition, most hits filed as inhibitors. 0.065% of 280,000 active. AID 1469;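 also: plate controls were bound peptide for no effect and peptide without receptor for full effect; nearly all actives have a fitted effect of over 50% in size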
Target sequence (P10828 whole entry, looked up): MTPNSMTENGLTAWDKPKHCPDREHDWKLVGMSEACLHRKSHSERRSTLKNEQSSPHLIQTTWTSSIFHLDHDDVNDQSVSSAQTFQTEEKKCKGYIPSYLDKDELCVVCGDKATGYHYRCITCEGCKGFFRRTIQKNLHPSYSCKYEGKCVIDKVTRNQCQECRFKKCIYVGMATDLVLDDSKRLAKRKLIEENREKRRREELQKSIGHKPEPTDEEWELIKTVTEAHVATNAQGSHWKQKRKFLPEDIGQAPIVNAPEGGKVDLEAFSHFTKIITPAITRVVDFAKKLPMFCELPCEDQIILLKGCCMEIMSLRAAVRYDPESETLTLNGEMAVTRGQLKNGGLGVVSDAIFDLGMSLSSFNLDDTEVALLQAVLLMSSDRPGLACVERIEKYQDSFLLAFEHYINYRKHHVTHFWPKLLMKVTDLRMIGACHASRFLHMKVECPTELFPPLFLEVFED
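Fluorescence polarization of 20 nM Texas Red SRC2 peptide with 0.6 uM human TRb ligand-binding domain, in Tris buffer with 1uM T3 and 5% DMSO. Incubated 5 hr ambient; normalized to unbound and bound controls.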
Tau fluor cs = counter-screen for tau fibril formation inhibitors; tau K18 P301L (four-repeat tau fragment) Alexa594 fluorescence, heparin fibrillization; Potency, µM (titrated, usually from 57.7 µM), for inactives: top-dose activity change, negative = decrease; 0.93% of 280,000 active; also: nearly all actives have a fitted effect of over 55% in size
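Human K18 P301L tau (15 uM unlabeled plus 0.24 uM Alexa 594-labeled, final) in 100 mM sodium acetate pH 7 was mixed with compound and 20 uM heparin and incubated 6 hr at 37 C.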
Tau fibril FP = inhibitors of human tau fibril formation; K18 P301L tau heparin fibrillization, Alexa594 FP, 6 h; Potency, µM (titrated, usually from 57.7 µM), without a hit: top-dose activity, negative = inhibition, usual class: inhibitors; 0.39% of 280,000 active; P10636; also: nearly all actives have a fitted effect of over 55% in size
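Steps: dispense K18 P301L tau (15 uM plus 0.24 uM Alexa 594 tracer, final) in pH 7 sodium acetate; add compound; add heparin (20 uM final); incubate 6 hr, 37 C; add ThT (30 uM final); after 1 hr ambient, read FP.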
* = called active by the depositor; [ ] = dose if it differs, or a comment. Shown are actives, neighbours in structure and some others; about 3% of the full set was active somewhere. Unless noted, calls follow the shape of the dose curve; as a rule, active = well fitted curve in the direction sought with a large enough effect; inconclusive = small, poorly fitted or top-dose-only effect, or another doubt; inactive = no such curve, though single readings can be large; an effect the other way counts as inactive or inconclusive. Unless noted, % is scaled to controls: 0 for no effect and ±100 for the full control effect; potency is read from the fitted curve at half-maximal effect.

`Cc1ccc(N=C2NC(=O)/C(=C/c3cccn3C)S2)c(C)c1` gave Tau ThT inhib inconclusive, TexasRed fluor -1%, TRb-SRC2 inh -2%, Tau fluor cs -3% and Tau fibril FP 10%.
For c1ccc2c(-c3csc(-c4ccncc4)n3)c[nH]c2c1 the results were Tau ThT inhib 3.2µM*, TexasRed fluor -4%, TRb-SRC2 inh 0%, Tau fluor cs 13µM*[quencher] and Tau fibril FP -6%.
Screening N#C/C(=C(/O)c1ccco1)c1nc2ccccc2s1 returned Tau ThT inhib inconclusive, TexasRed fluor -9%, TRb-SRC2 inh 1%, Tau fluor cs -17% and Tau fibril FP 11%.
Screening Cc1ccc(N2CC(NC(=O)C3CCCC3)CC2=O)cc1C (configuration not stated) returned Tau ThT inhib 0%, TexasRed fluor 0%, TRb-SRC2 inh 0%, Tau fluor cs -3% and Tau fibril FP -4%.
`CCC1=C2CC[C@H]3C(=O)NC(=O)[C@H]3[C@H]2[C@@]2(C)C(=NCC3CC3)OC(=O)N2C1=O` gave Tau ThT inhib -3%, TexasRed fluor -4%, TRb-SRC2 inh 10%, Tau fluor cs -6% and Tau fibril FP -6%.
Brc1cccc(-c2cnn3c(-c4ccccc4)cc(-c4ccccc4)nc23)c1 was read as Tau ThT inhib inconclusive, TexasRed fluor -4%, TRb-SRC2 inh 6%, Tau fluor cs -13% and Tau fibril FP inconclusive.
`CCN(Cc1ccccc1)c1ccc(/C=N/NS(=O)(=O)c2cccc([N+](=O)[O-])c2)cc1` gave Tau ThT inhib inconclusive, TexasRed fluor 4%, TRb-SRC2 inh 0%, Tau fluor cs 7.9µM*[quencher] and Tau fibril FP 18%.
Screening O=C(O)c1cc(N/N=C/c2ccc(OCc3ccccc3)cc2)ccc1Cl returned Tau ThT inhib 0%, TexasRed fluor -3%, TRb-SRC2 inh -8%, Tau fluor cs -1% and Tau fibril FP 4%.
`N#C/C(=N/Nc1ccc(OC(F)(F)F)cc1)C(N)=S` gave Tau ThT inhib 6.3µM*, TexasRed fluor -4%, TRb-SRC2 inh -2%, Tau fluor cs inconclusive and Tau fibril FP 4%.
Screening COc1ccc(Nc2nnc(SC(C(=O)Nc3ccc(OC)c(Cl)c3)c3ccccc3)s2)cc1 (configuration not stated) returned Tau ThT inhib -17%, TexasRed fluor -1%, TRb-SRC2 inh -10%, Tau fluor cs 7.1µM*[quencher] and Tau fibril FP 18%.
Screening Oc1ccccc1-c1nc2cnccn2c1Nc1ccc(Cl)cc1 returned Tau ThT inhib -14%, TexasRed fluor -1%, TRb-SRC2 inh 3%, Tau fluor cs 13µM*[quencher] and Tau fibril FP -1%.
For CC(=O)c1cccc(NC(=O)C(OC(=O)c2ccccc2NS(=O)(=O)c2cccs2)c2ccccc2)c1 (configuration not stated) the results were Tau ThT inhib 13%, TexasRed fluor 0%, TRb-SRC2 inh -7%, Tau fluor cs inconclusive and Tau fibril FP 18µM*.
`CCCc1ccc(C2Sc3ccccc3NC3=C2C(=O)c2ccccc23)cc1` (configuration not stated) gave Tau ThT inhib inconclusive, TexasRed fluor -2%, TRb-SRC2 inh 8%, Tau fluor cs 3.2µM*[quencher] and Tau fibril FP inconclusive.
Screening COc1cc2c(cc1OC)CN(C(=O)Nc1ccccc1)CC2 returned Tau ThT inhib -10%, TexasRed fluor 112µM*[quencher], TRb-SRC2 inh -10%, Tau fluor cs -10% and Tau fibril FP -7%.
Screening COc1ccc(NC(=O)c2ccco2)cc1NC(=O)c1ccc(OC(C)C)cc1 returned Tau ThT inhib -16%, TexasRed fluor 0.35µM*[quencher], TRb-SRC2 inh -12%, Tau fluor cs -18% and Tau fibril FP 9%.
`CC1=C(C(=O)OCc2ccccc2)C(c2ccc(C3CCCCC3)cc2)NC(=O)N1CCCCCC(=O)O` (configuration not stated) gave Tau ThT inhib -24%, TexasRed fluor 0%, TRb-SRC2 inh 8%, Tau fluor cs -7% and Tau fibril FP -7%.
`O=[N+]([O-])c1ccc(Sc2cccc[n+]2[O-])c2nonc12` gave Tau ThT inhib 5µM*, TexasRed fluor -27%, TRb-SRC2 inh -16%, Tau fluor cs 13µM*[quencher] and Tau fibril FP inconclusive.
COc1cc(/C=N/N=C2/C(=O)Nc3ccccc32)ccc1O was read as Tau ThT inhib 11µM*, TexasRed fluor -9%, TRb-SRC2 inh -3%, Tau fluor cs inconclusive and Tau fibril FP 7%.
For COc1ccc2ccccc2c1C1CC(=O)N2CN(C)CSC2=C1C#N (configuration not stated) the results were Tau ThT inhib 22µM*, TexasRed fluor -1%, TRb-SRC2 inh 1%, Tau fluor cs -26% and Tau fibril FP 22µM*.
For CC(C)[C@@H](CC(=O)N[C@@H]1CCCC[C@H]1C(=O)N[C@H](CC(=O)N[C@@H](CCC(=O)O)CC(=O)O)Cc1ccccc1)NC(=O)C[C@H](CO)NC(=O)[C@@H]1CNCC[C@H]1N the results were Tau ThT inhib -11%, TexasRed fluor 0%, TRb-SRC2 inh -3%, Tau fluor cs -13% and Tau fibril FP 0%.
Screening Cc1cc(-c2nn(-c3ccccc3)cc2/C=C2\SC(N)=NC2=O)ccc1OC(C)C returned Tau ThT inhib -1%, TexasRed fluor -2%, TRb-SRC2 inh 0%, Tau fluor cs inconclusive and Tau fibril FP 3.2µM*.
`C/C(=N/Nc1ccc([N+](=O)[O-])cc1)c1ccc(C)cc1C` gave Tau ThT inhib 4.5µM*, TexasRed fluor 3%, TRb-SRC2 inh 8%, Tau fluor cs 10µM*[quencher] and Tau fibril FP inconclusive.
CC(C)n1c(O)c(N=Nc2ccc(Cl)c(C(=O)O)c2)c2ccccc21 was read as Tau ThT inhib 16µM*, TexasRed fluor 1%, TRb-SRC2 inh -3%, Tau fluor cs 0% and Tau fibril FP -2%.
For Cc1ccc(-n2c(C)cc(-c3csc(N)n3)c2C)cc1 the results were Tau ThT inhib inconclusive, TexasRed fluor 1%[53 µM], TRb-SRC2 inh 4%[53 µM], Tau fluor cs -24% and Tau fibril FP -3%.

Bioassay records as filed in PubChem.
